The values below come from the OligoGym collection.

Some targets named below: MIA; MIB1; MFRP; MFNG; MIOX; MIP.
What all share (assay): pooled miR-30 sensor sort-seq; sequence = guide strand
Common to all, as to conditions: shRNA
Note: reference of the scale not given here.

In turn, TGAATGGTCAGGAATCGGCAGT displayed a sensor-assay potency score (higher = more potent) with MIA of -0.833.
As to TCAGGGTCTGGTCCTCTCGGAC, the sensor-assay potency score (higher = more potent) with MIA is -1.41.
For TTAAAGTCTCAAACATTCCATC, the sensor-assay potency score (higher = more potent) with MIB1 is -0.848.
For the sequence TAGTAATCTCCCTGAACGCTGC, the sensor-assay potency score (higher = more potent) with MIA was -0.496.
In the assay with MFRP, TATGCTGAGGGCTTCGATCTTG showed a sensor-assay potency score (higher = more potent) of -0.113.
With TTGACCACTGACTTTTTCCTTA, the sensor-assay potency score (higher = more potent) in the assay with MIB1 amounted to 0.24.
Consider TGTAGTTCTATGCTGTGTCCGG, for which the sensor-assay potency score (higher = more potent) in the assay with MFRP is -0.086.
Still for that read-out and setting: next, TTGCAGAACTCGGTCTTGCTCG: -0.303.
In turn, TAGAAGTTTAATTCGTTCCAGG showed a sensor-assay potency score (higher = more potent) with MIB1 of 0.00519.
TCTCGGACAATGCTACTGGGGA returned a sensor-assay potency score (higher = more potent) with MIA of -1.23.
Same read-out and setting: the same measure for TGGTCCGCACACAGCTTCCGGT: -1.49.
TCAAACTTGCACTCGTCCTGAG: the sensor-assay potency score (higher = more potent) in the assay with MFRP was 0.173.
Consider TGGTCCTCTCGGACAATGCTAC, for which, in the assay with MIA, the sensor-assay potency score (higher = more potent) was -1.39.
In the assay with MFNG, TTGCACTCAATGATATAGCCCA showed a sensor-assay potency score (higher = more potent) of -0.194.
In turn, TTGGTGAGGGTACTGCTGCAGG came in with a sensor-assay potency score (higher = more potent) with MFRP of -0.958.
Regarding TTTGTCTGGGCTGTCGGTGAAG, the sensor-assay potency score (higher = more potent) with MFNG was -0.931.
In turn, ATTTGTCTGTCTTCACATCGAC had a sensor-assay potency score (higher = more potent) with MIA of -0.34.
On the same count and under the same terms, the same measure for TTTGCCAGGTTTCAGGGTCTGG: -1.17.
With TTTAGCAACATCTCCATTGGCA, the sensor-assay potency score (higher = more potent) with MIB1 worked out at 0.277.
The sequence ATTGACATTGGTATTATCCTTG gave a sensor-assay potency score (higher = more potent) with MIB1 of 0.229.
As to TTTACATCCACATCTGGTCTTT, the sensor-assay potency score (higher = more potent) in the assay with MIB1 stood at 0.23.
Regarding TTCAGGGTCTGGTCCTCTCGGA, the sensor-assay potency score (higher = more potent) with MIA is -0.169.
The sequence TGTCTGTCTTCACATCGACTTT had a sensor-assay potency score (higher = more potent) with MIA of -1.3.
TGAAGTTGTGGAACTGTAGTTC: the sensor-assay potency score (higher = more potent) with MFRP was 0.0577.
Take TTTAGATAGTAAAACACGCATT: the sensor-assay potency score (higher = more potent) with MIB1 is -0.883.
In the assay with MFNG, TCTTGCAGGACAGAGCTGGGTG yielded a sensor-assay potency score (higher = more potent) of -0.336.
In the case of TAGTTCTATGCTGTGTCCGGCA, the sensor-assay potency score (higher = more potent) with MFRP was -0.362.
TTCTTGTAGGAGAAGCCCCCAA displayed a sensor-assay potency score (higher = more potent) with MIOX of -0.777.
Take TTCCTCGGACAGCAGGTGGGGT: the sensor-assay potency score (higher = more potent) in the assay with MIP was -1.18.
TTCAGTTCAACAGGTTCCCCTG gave a sensor-assay potency score (higher = more potent) with MIP of -0.987.
